Source: PubChem BioAssay
Rows were chosen to be rich in hits. Some 3.1% of all compounds tested hit in one or more screens of this group.
BoNT-A LC inh2: BoNT/A light chain protease inhibitors, primary screen, biochemical, flow cytometry, MLPCN library. Botulinum neurotoxin type A light chain protease (Clostridium botulinum A str. ATCC 3502). multiplex microsphere protease substrate cleavage. inhibition, % at 10 µM. hit rate 0.17% among 360,000; further: plate controls were buffer without enzyme for full effect and enzyme alone for no effect
Anthrax LF prot: Bacillus anthracis LF protease inhibitors, primary screen, biochemical, multiplex microsphere, MLPCN library; AID 588501, 2011; inhibition, % at 10 µM; multiplex microsphere protease cleavage assay; hit rate 0.12% among 360,000; further: plate controls were buffer without enzyme for full effect and enzyme alone for no effect
BoNT F protease: BoNT/F light chain protease inhibitors, primary screen, biochemical, flow cytometry, MLPCN library; Botulinum neurotoxin type F light chain protease (Clostridium botulinum); Multiplex microsphere protease cleavage assay; inhibition, % at 10 µM; hit rate 0.22% among 360,000; AID 588497, 2011; in the data active means inhibition above about 35%, passing the limit was not always enough; inconclusive means no clear call, values can overlap the other calls; further: plate controls were buffer without enzyme for full effect and enzyme alone for no effect
SSB-PriA inh: inhibitors of Klebsiella pneumoniae PriA binding to SSB C-terminal tail, primary screen, biochemical, AlphaScreen; AlphaScreen SSBct-PriA binding, biotinylated peptide; inhibition, % at 33 µM; hit rate 0.6% among 430,000; AID 1272365, 2023; in the data active means inhibition mostly above about 37%, no sharp cut-off; inactive means mostly below about 20%;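 further: plate controls were negative control peptide for no effect and reference peptide for full effect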
Autofluor counter: counter-screen for toxin protease inhibitors: compound fluorescence | compound autofluorescence counterscreen, microsphere flow cytometry; stronger effect = higher value | hit rate 3.1% among 360,000 | fluorescence intensity (test concentration not listed); in the data active means fluorescence intensity above about 16000; inconclusive means no clear call, values can overlap the other calls
BoNT-A LC CP1: BoNT/A light chain protease inhibitors, confirmation, biochemical, flow cytometry, cherry pick 1. inhibition, % at 10 µM. multiplex microsphere protease assay. hit rate 3% among 720. shares compounds with BoNT F protease; in the data active means inhibition above about 32%
BoNT-F LC CP1: BoNT/F light chain protease inhibitors, confirmation, biochemical, flow cytometry, cherry pick 1. shares compounds with BoNT F protease. multiplex microsphere protease cleavage assay. inhibition, % at 10 µM. 720 tested, under 10 active. AID 602140, 2011; call rule not given here
LF protease CP1: Bacillus anthracis LF protease inhibitors, confirmation, biochemical, multiplex microsphere, cherry pick 1; shares compounds with BoNT F protease; multiplex microsphere protease cleavage assay; inhibition, % at 10 µM; 720 tested, under 10 active; call rule not given here
* marks the source's active call; other numbers are inactive results; ? = inconclusive; nt = no result given. Unless noted, no stated cut-off is given here; in the data, active means inhibition above about 30%; inconclusive means no clear call, values can overlap the other calls; inactive means below that.

SMILES	BoNT-A LC inh2	Anthrax LF prot	BoNT F protease	SSB-PriA inh	Autofluor counter	BoNT-A LC CP1	BoNT-F LC CP1	LF protease CP1
CC(=O)Cc1nsc(NC(=O)c2ccc(-c3cc(Cl)ccc3Cl)o2)n1	-1.4	-1.7	-5.9	0.0	3480	nt	nt	nt
CCOc1ccccc1NC(=O)Nc1cccc(NC(C)=O)c1	-1.5	-2.4	-2.4	-0.7	?	nt	nt	nt
CCOc1ccc(C(=O)NCCn2ncc3c(=O)n(Cc4ccc(F)cc4)cnc32)cc1	nt	nt	nt	-5.0	nt	nt	nt	nt
O=C(Cn1c(=O)oc2ccccc21)N1CCSC(c2ccccc2Cl)CC1 (stereo not given)	nt	nt	nt	-20.0	nt	nt	nt	nt
NC(=O)c1ccc(Br)c(S(=O)(=O)N2CCCCC2)c1	35.3*	-17.3	42.1*	-12.9	8468	-0.2	0.5	-2.8
CCS(=O)(=O)c1ccc(-c2ccc(NC(=O)CSCc3ccccc3)cc2)nn1	nt	nt	nt	-14.0	nt	nt	nt	nt
O=C(O)c1ccc(NS(=O)(=O)c2ccc(Cl)c(C(=O)Nc3ccccc3)c2)cc1	-0.5	14.7	?	-21.5	3179	0.4	0.2	1.3
CC(C)c1ccc(NC(=O)CCc2csc(NC(=O)c3ccc[nH]c3=O)n2)cc1	nt	nt	nt	-22.0	nt	nt	nt	nt
O=[N+]([O-])c1ccc(-c2cn3c(n2)CCC3)cc1	-4.2	3.5	36.8*	7.9	?	1.2	-5.4	-3.7
O=C(NN=Cc1cccnc1)c1cccc(Br)c1	nt	nt	nt	-0.9	nt	nt	nt	nt
COc1cc(C=NN(C)C2=NS(=O)(=O)c3ccccc32)cc(OC)c1OC	nt	nt	nt	-9.8	nt	nt	nt	nt
Cc1cccc(CSCCNC(=O)CSCc2ccc([N+](=O)[O-])cc2)c1	nt	nt	nt	-0.1	nt	nt	nt	nt
Cc1occc1-c1nnc(SCC(=O)N2CCN(c3ccccc3)CC2)n1C	0.1	-5.5	6.2	2.2	5000	nt	nt	nt
CCc1ccc(OCCCC(=O)Nc2ccc(N3CCCCC3)cc2)cc1	-4.2	-6.7	39.7*	-6.0	5583	-1.9	3.7	-4.1
Cc1ccc(NS(=O)(=O)c2ccc(Cl)c(C(=O)Nc3cccc(C(=O)O)c3)c2)cc1	-2.8	-3.7	?	-16.1	4199	-0.9	-3.2	-2.5
Cc1cccc(CCNS(=O)(=O)c2ccc(S(=O)(=O)N3CCC(C)CC3)cc2)c1	4.4	3.1	32.4	-3.9	8054	0.3	-1.1	-1.0
O=C(Nc1ccccc1C(=O)O)c1cc(S(=O)(=O)Nc2ccccc2)ccc1Cl	2.9	-5.8	?	-8.7	4097	-0.3	-4.6	1.1
CCN(CC)S(=O)(=O)c1ccc(C)c(C(=O)Oc2cccc(-c3cnc4ccccc4n3)c2)c1	5.6	-0.6	34.9*	1.6	2119	-1.5	-4.6	-6.9
COc1ccc(-c2cc3ccccc3n2CC(O)Cn2nc(C)cc2C)cc1 (stereo not given)	151.5*	49.0*	-38.2	47.2*	3026	-0.1	-4.5	-2.3
CC(C)n1c2ccccc2c2nc3ccccc3nc21	54.8*	27.1	2.4	-53.0	4635	24.7	2.7	11.8
COc1ccc(N2C(=O)C3CCCN3C2c2ccccc2)cc1Cl (stereo not given)	0.5	0.2	53.3*	-16.0	4581	-0.5	4.0	1.2
O=C(CCSc1ccccn1)Nc1ccc(Br)cc1	4.4	0.3	47.2*	-2.9	2146	-0.6	-7.4	-0.3
CCOC(=O)C1CCN(C(=O)Nc2ccc(OCc3ccccc3)cc2)CC1	-4.4	30.8*	?	0.4	3889	0.3	0.2	-3.9
COc1ccc(S(=O)(=O)NC(C)C(=O)N2CCCC2)cc1Cl (stereo not given)	2.5	30.9*	?	-6.3	3107	0.3	16.4	-2.0
CCCc1cc(=O)[nH]c(SCc2cc(OC)cc(OC)c2)n1	nt	nt	nt	3.0	nt	nt	nt	nt
SMILES	BoNT-A LC inh2	Anthrax LF prot	BoNT F protease	SSB-PriA inh	Autofluor counter	BoNT-A LC CP1	BoNT-F LC CP1	LF protease CP1
CCOc1ccccc1Nc1nc(-c2sc(C)nc2C)cs1	6.7	1.8	40.6*	8.3	4650	0.0	-0.8	-3.7
Cc1cc(C)n(-c2nc(Nc3ccccc3)nc(-n3nc(C)cc3C)n2)n1	-2.1	-7.7	-22.9	6.2	7863	nt	nt	nt
CC(=O)Nc1nc(SCc2ccccc2C)[nH]c(=O)c1NC(=O)c1cccs1	nt	nt	nt	-25.0	nt	nt	nt	nt
CCOc1cc2nc3c4ccccc4n(C)c3nc2cc1OCC	48.5*	19.6	7.9	-5.4	2580	7.5	-0.1	3.1
Cc1nn(-c2ccccc2)c2sc(C(=O)N3CCCCC3)cc12	-0.2	5.4	38.5*	-5.9	5079	2.5	4.0	2.4
CCOc1ccccc1C(=O)NCC(c1ccc2c(c1)CCCN2C)N1CCCC1 (stereo not given)	nt	nt	nt	10.0	nt	nt	nt	nt
CCOC(=O)CC(=O)CSc1ncc(C(=O)OCC)c(N)n1	0.8	50.3*	134.1*	-8.3	6848	2.2	5.4	2.6
COC(=O)C1CCN(C(=O)CN(C)Cc2ccc(C(C)(C)C)cc2)CC1	0.5	3.1	36.1*	3.2	3751	2.0	1.8	4.7
Cc1cc(C)n(CC(O)Cn2c(C)c(C)c3ccccc32)n1 (stereo not given)	3.8	7.1	34.7*	-2.6	4825	-0.3	-1.6	3.5
Cc1ccc(C)c2nc(N3CCCC3)c(C#N)cc12	36.2*	26.0	27.2	-1.3	4615	15.7	0.8	6.9
COc1cc(C(=O)Nc2ccc(S(N)(=O)=O)cc2)cc(OC)c1OC	nt	nt	nt	-3.0	nt	nt	nt	nt
COC(=O)c1cccc2c(N=O)c(O)[nH]c12	nt	nt	nt	1.0	nt	nt	nt	nt
O=C(CSCc1ccccc1)NCc1ccnc(-c2ccsc2)c1	nt	nt	nt	-17.0	nt	nt	nt	nt
Cn1nc(N2CCCC(C(=O)N3CCc4ccccc43)C2)ccc1=O (stereo not given)	nt	nt	nt	-6.0	nt	nt	nt	nt
Cc1ccc(S(=O)(=O)c2cc(C)cc(S(=O)(=O)Nc3ccc(C(=O)O)cc3)c2C)cc1	-2.1	5.6	39.4*	-4.4	3745	0.3	0.6	0.3
O=S(=O)(CCC(F)(F)F)NCc1cnn2c1CCCC2	nt	nt	nt	-16.0	nt	nt	nt	nt
C/C(=N\N(C)C)C1=C(O)c2ccccc2C1=O	0.4	-2.3	-5.7	nt	2352	nt	nt	nt
Cc1cn2c(-c3ccncc3)nnc2s1	0.2	4.8	-6.2	-10.2	2312	nt	nt	nt
O=[N+]([O-])c1ccc(Sc2cccc3cccnc23)c2cccnc12	24.4	30.4*	8.5	27.7	4230	17.4	4.4	12.9
Cc1cc(C(=O)Nc2ccc(S(=O)(=O)Nc3onc(C)c3C)cc2)c(C)o1	30.4*	-20.9	41.9*	-2.8	10628	-0.1	-0.4	-1.0
O=[N+]([O-])c1cc(F)c(N2CCc3ccccc3C2)cc1N1CCCC1	nt	nt	nt	52.4	nt	nt	nt	nt
COc1ccc(C2=NOC(C(=O)NCc3ccccn3)C2)cc1 (stereo not given)	2.9	4.6	72.2*	-2.5	3906	-0.6	-4.0	-1.7
